This is a sample that favours compounds with a hit; in the whole collection about 3.9% have one here.
BoNT-F LC inh = BoNT/F light chain protease inhibitors, primary screen, biochemical, flow cytometry, MLPCN library; AID 588497, 2011; actives 0.22% (n = 360,000); Multiplex microsphere protease cleavage assay; inhibition, % at 10 µM; Botulinum neurotoxin type F light chain protease (Clostridium botulinum); in the data active = inhibition above about 35%, passing the limit was not always enough; inconclusive = no clear call, values can overlap the other calls; also: plate controls were buffer without enzyme for full effect and enzyme alone for no effect
Bead autofluor = counter-screen for toxin protease inhibitors: compound fluorescence; compound autofluorescence counterscreen, microsphere flow cytometry; hits give high values; fluorescence intensity (test concentration not listed); actives 3.1% (n = 360,000); AID 624483; in the data active = fluorescence intensity above about 16000; inconclusive = no clear call, values can overlap the other calls
BoNT A protease = BoNT/A light chain protease inhibitors, primary screen, biochemical, flow cytometry, MLPCN library | Botulinum neurotoxin type A light chain protease (Clostridium botulinum A str. ATCC 3502) | multiplex microsphere protease substrate cleavage | inhibition, % at 10 µM | actives 0.17% (n = 360,000) | AID 588499, 2011; also: plate controls were buffer without enzyme for full effect and enzyme alone for no effect
SARS 3CLpro inh = SARS-CoV 3CLpro protease inhibitors, primary screen, biochemical, quenched FRET. Replicase polyprotein 1ab (Severe acute respiratory syndrome coronavirus), P0C6X7. recombinant SARS-CoV 3CLpro, quenched FRET peptide cleavage. inhibition, % at 6 µM. actives 0.14% (n = 290,000); in the data active = inhibition above about 12%
CCHFV vOTU inh = CCHFV vOTU protease inhibitors, primary screen, biochemical, Pep-AMC substrate, fluorescence. AID 651958, 2012. actives 0.55% (n = 370,000). inhibition, % at 11.5 µM; in the data active = inhibition above about 30%; also: 0% = vehicle wells with enzyme and 100% = no enzyme wells
Anthrax LF prot = Bacillus anthracis LF protease inhibitors, primary screen, biochemical, multiplex microsphere, MLPCN library; Lethal factor (Bacillus anthracis), P15917; multiplex microsphere protease cleavage assay; inhibition, % at 10 µM; actives 0.12% (n = 360,000); AID 588501, 2011; also: plate controls were buffer without enzyme for full effect and enzyme alone for no effect
Starred values were filed as active, the others as inactive; u = inconclusive; x = not tested or not shown. Rule as the data show it, unless noted: active = inhibition above about 30%; inconclusive = no clear call, values can overlap the other calls; inactive = below that.

SMILES	BoNT-F LC inh	Bead autofluor	BoNT A protease	SARS 3CLpro inh	CCHFV vOTU inh	Anthrax LF prot
COC(=O)[C@H](C(C)C)N(Cc1cn(Cc2ccc(C)cc2)nn1)S(=O)(=O)c1ccc(F)cc1Br	x	x	x	x	9	x
O=C(CCCn1c(=S)[nH]c2cc3c(cc2c1=O)OCO3)NC1CC1	-2	22975*	-1	3	12	-1
Cc1ccc(-c2nc(CSCC(=O)N3CCCC3)c(C)o2)cc1	-4	23517*	-3	5	-4	-4
CCOC(=O)c1[nH]c(C)c(C(=O)N2CCN(c3ccc(F)cc3)CC2)c1C	2	21567*	4	3	9	-2
CC1(C(=O)O)CCC(C(=O)Nc2ccc3ccccc3c2)C1(C)C (centres undefined)	0	22940*	1	-3	-3	2
CN(CC(=O)Nc1ccccc1C(=O)N1CCCC1)S(=O)(=O)c1ccc(Br)cc1	-3	24180*	-2	2	-6	0
COc1cccc(CC(=O)NCC2CCN(C(=O)C(=O)c3cccs3)CC2)c1	x	x	x	x	9	x
COCCCNC(=O)c1ccc(S(=O)(=O)c2ccc(C)cc2)c(NC(C)=O)c1	-13	3526	0	-1	2	-8
C#CCNC(=O)C[C@H]1C[C@@]2(C(=O)OC)C(=C[C@H](C(C)(C)C)O[C@@H]2C)N(Cc2ccc(Cl)cc2Cl)C1=O	x	x	x	x	22	x
CCN(CC)c1ccc(C=NNC(=O)c2cc(-c3ccc(C)c(C)c3)n[nH]2)c(O)c1	x	x	x	x	-23	x
CCc1cccc(NC(=O)Cn2cccc2)c1	-2	23986*	-1	-3	-4	-4
COC(=O)/C=c1\sc2n(c1=O)C(C)=CC(C)(C)N=2	2	19740*	3	-3	5	-7
O=C(N[C@H](C(=O)N1CCC[C@H]1C(=O)NCc1ccccc1)c1ccccc1)c1ccc(Cl)cc1Cl	x	x	x	x	-2	x
O=c1oc2ccccc2cc1-c1nc2ccccc2o1	0	8144	0	5	-309	0
CC(=O)c1cc(-c2cccc(Cl)c2O)c(=O)n2c1CCC2	x	x	x	x	-2	x
CC(C)Sc1nc(C(F)(F)F)cc(=O)n1-c1ccccc1	-1	20162*	u	9	13	1
COC(=O)[C@]1(C)CN(C(=O)OC(C)(C)C)C2=C1C(=O)C[C@@](C)(C(=O)OC(C)(C)C)C2	x	x	x	x	7	x
Cn1c(SCC(=O)NCCN2CCCCC2)nc2cccnc21	x	x	x	x	7	x
C=CCSc1ncc(C#N)c(N)n1	-3	20496*	-2	0	7	-2
CCOC(=O)c1cccc(-c2cc(C(=O)OC)c3n(c2=O)CCC3)c1	x	x	x	x	-1	x
Cc1ccc(S(=O)(=O)CNC(=S)c2cccc(Cl)c2)cc1	-3	2536	0	3	6	-2
Cc1cc(NC(=O)CSc2nc3ccsc3c(=O)n2CCCCC(=O)O)no1	0	16845*	-1	6	-6	-2
C=CC[C@@H]1NN2C(=O)[C@@H](CCCC)[C@@H]3c4cc5ccccc5cc4C=NN3[C@@H]2c2cc3ccccc3cc21	x	x	x	x	11	x
COC(=O)C1=C(C)N(Cc2cccc(C(F)(F)F)c2)C(=NCc2ccc3c(c2)OCO3)NC1CCc1ccccc1 (centres undefined)	x	x	x	x	1	x
O=S(=O)(N/N=C/c1cn(Cc2ccccc2)c2ccccc12)c1ccccc1	5	22504*	2	5	7	-2
COc1cc(NC(=O)C2CCCO2)c(C(=O)O)cc1OC (centres undefined)	-5	21130*	-1	-6	x	2
Cc1ccccc1C(=O)NNC(=O)CSc1nc2ccccc2c(=O)[nH]1	-8	3957	-1	0	-4	-5
Clc1ccc(Sc2oc(/C=N/n3cnnc3)cc2Br)cc1	3	19698*	2	2	0	1
